# This is a sample that favours compounds with a hit; in the whole collection about 19% have one here.
# HT1080-NT tox – qHTS for induction of synthetic lethality in tumor cells producing 2HG: qHTS for the HT-1080-NT fibrosarcoma cell line | HT-1080-NT fibrosarcoma viability, CellTiter-Glo ATP luminescence, 48 h | Potency, µM (highest dose often 46.1 µM), without a hit: top-dose activity, negative = less viability, most hits filed as cytotoxic | actives 1.6% (n = 360,000);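 also: NT is the 2HG producing partner of a matched IDH1 knockdown line; potency is read from the fitted curve at half-maximal effect; 0% = DMSO-treated cells and -100% = media-only wells without cells; nearly all actives have a fitted effect of over 55% in size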
#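 Compounds were tested in concentration-response format on HT-1080-NT cells for 48 hours at 37 degrees C. Cell viability came from CellTiter-Glo luminescence; curves were classified by r2, response magnitude and activity.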
# DT40 TDP1 no CPT – qHTS for Inhibitors of human tyrosyl-DNA phosphodiesterase 1 (TDP1): qHTS in cells in absence of CPT | Potency, µM (titrated, usually from 46.2 µM), without a hit: top-dose activity change, negative = growth inhibition, hits mostly inhibitors | DT40 Tdp1-/- hTDP1 cells, no CPT, ATP luminescence, 48 h | actives 15% (n = 420,000) | AID 686978, 2013; also: potency is read from the fitted curve at half-maximal effect; nearly all actives have a fitted effect of over 55% in size
#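 Compound effects on proliferation are scored in DT40 Tdp1-/-;hTDP1 cells in the absence of CPT. ATP levels (CellTiter-Glo luminescence) are recorded after a ≥48 hr, 37 °C incubation.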
# HT1080 IDH1KD tx – qHTS for induction of synthetic lethality in tumor cells producing 2HG: qHTS for the HT-1080-IDH1KD cell line; Potency, µM (highest dose often 46.1 µM), inactives show top-dose activity, negative = toxicity, actives largely listed as cytotoxic; actives 2% (n = 360,000); HT-1080 IDH1 knockdown viability, ATP luminescence, 48 h; AID 686971, 2013;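 also: potency is read from the fitted curve at half-maximal effect; 0% = DMSO wells and -100% = cell-free medium wells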
#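 CellTiter-Glo luminescence after 48 h compound exposure at 37 degrees C of IDH1-knockdown HT-1080 cells in 5% FBS RPMI. %Activity scaled between DMSO wells and cell-free media wells, with curves fitted and assigned curve classes.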
# DT40 TDP1 CPT – qHTS for Inhibitors of human tyrosyl-DNA phosphodiesterase 1 (TDP1): qHTS in cells in presence of CPT. AID 686979, 2013. Potency, µM (highest dose often 46.2 µM), inactives show top-dose activity change, negative = growth inhibition, usual class: inhibitors. chicken DT40 Tdp1-/-;hTDP1 cells + 20 nM CPT, ATP luminescence, 48 h. actives 12% (n = 420,000); also: potency is read from the fitted curve at half-maximal effect; nearly all actives have a fitted effect of over 55% in size
#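 Cell growth measured by CellTiter-Glo luminescence after a minimum 48 h, 37 C compound exposure with 20 nM CPT in Tdp1-knockout DT40 cells stably expressing hTDP1, seeded 400/well; qHTS titration format.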
# IL1B secr inh – qHTS for Inhibitors of Inflammasome Signaling: IL-1-beta AlphaLISA Primary Screen | AID 743279, 2014 | activity change, % at 57.5 µM | THP-1 LPS/ATP IL-1B secretion, AlphaLISA, 16 h; stronger effect = lower value | actives 4.7% (n = 360,000); in the data active = activity change below about -50%; inconclusive = mostly about -30% to -49%
#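 THP-1 cells pretreated 1 hr with compounds (up to 57.5 uM final), then stimulated with LPS (250 ng/mL final) plus ATP (1.25 mM final); secreted IL-1B measured by AlphaLISA after 16 hr, decreased signal indicating inhibition.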
# ELG1 repair inh – qHTS screen for small molecules that inhibit ELG1-dependent DNA repair in human embryonic kidney (HEK293T) cells expressing luciferase-tagged ELG1; HEK293T ELG1-luciferase reporter, luminescence, 16 h; DNA damage induced by 5-fluorouridine; actives 2.3% (n = 330,000); Potency, µM (highest dose often 46.1 µM), for the others: top-dose activity change, negative = inhibition, hits mostly inhibitors; also: potency is read from the fitted curve at half-maximal effect; nearly all actives have a fitted effect of over 55% in size
#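 Quantitative HTS, concentration-response format. 2,000 cells/well co-treated with 5-fluorouridine and compound, 16 hr in 5% CO2 at 37 °C; ONE-Glo luminescence read after 30 min.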
# Active calls of the source: *; ? = inconclusive; / = not tested or not shown. Unless noted, calls follow the shape of the dose curve; as a rule, active = well fitted curve in the direction sought with a large enough effect; inconclusive = small, poorly fitted or top-dose-only effect, or another doubt; inactive = no such curve, though single readings can be large; an effect the other way counts as inactive or inconclusive. Unless noted, % is scaled to controls: 0 for no effect and ±100 for the full control effect.
SMILES,HT1080-NT tox,DT40 TDP1 no CPT,HT1080 IDH1KD tx,DT40 TDP1 CPT,IL1B secr inh,ELG1 repair inh
CCNc1cc(N2CCN(C)CC2)ccc1[N+](=O)[O-],1%,-5%,0%,-18%,19,-8%
O=C(Oc1ccccc1)N1CCC2(CCCN(C(c3ccccc3)c3ccccc3)C2)CC1,/,-13%,/,10%,/,/
C=C(C)C1Cc2c(ccc3c2OC2COc4cc(OC)c(OC)cc4C2C3=O)O1 (configuration not stated),/,0.1µM*,/,0.052µM*,/,/
CC(Cc1ccccc1Sc1ccc(O)cc1)N(C)C (configuration not stated),-1%,21µM*,-15%,?,-5,?
O=C(Nc1ccc2c(c1)OCCO2)c1cccn(Cc2cccc(F)c2)c1=O,/,23µM*,/,21µM*,/,/
CCOC(=O)C1C(=O)N(C)C2(C)CC1c1cc(OC)ccc1O2 (configuration not stated),-1%,-10%,-1%,10%,11,-6%
Cc1cc(=O)oc2cc(OCC(=O)N3CCN(Cc4ccc5c(c4)OCO5)CC3)ccc12,0%,-19%,4%,-22%,-5,6.5µM*
CCOc1cc2c(cc1OCC)-n1cccc1C(c1ccc(OC(F)F)cc1)NC2 (configuration not stated),?,18µM*,?,?,-26,?
Cc1oc(-c2ccccc2)nc1CN1C(=O)CN=C(c2ccccc2)c2ccccc21,-1%,?,-1%,18µM*,-14,-11%
O=S1(=O)N(Cc2ccccc2)CCCN1Cc1cccc(Cl)c1,/,?,/,-3%,/,/
O=P(O)(O)c1ccccc1OCCOCCOCCOCCOc1ccccc1P(=O)(O)O,25%,7%,0%,-10%,12,?
O=C(c1cccnc1)c1cc2ccccc2[nH]1,12%,?,4%,9%,-6,?
O=C(CCc1ccc(O)cc1)N1C[C@H]2C[C@@H](C1)c1cccc(=O)n1C2,5%,2%,1%,6%,13,13%
CCCCOc1ccc(CN2CCN(CCO)CC2)cc1,10%,-27%,-11%,-28%,13,19%
CC(C)c1ccc(OCC(=O)N2CCN(CCc3ccccn3)CC2)cc1,/,?,/,-28%,/,/
C[C@]12CC[C@H]3[C@@H](CC[C@@]45O[C@@H]4C(O)=C(C#N)C[C@]35C)[C@@H]1CC[C@@H]2O,/,?,/,-24%,/,/
CC(=O)Oc1c2c(c(CC=C(C)C)c3c1C(=O)C1=CC4CC5C(C)(C)OC(C/C=C(\C)C(=O)O)(C4=O)[C@]15O3)OC(C)(CCC=C(C)C)C=C2 (some centres not stated),/,0.92µM*,/,0.82µM*,/,/
C[C@H]1CC[C@@H]2[C@@H](C)[C@H]3[C@H](C[C@H]4[C@@H]5CC=C6C[C@@H](O[C@@H]7O[C@H](CO)[C@H](O)[C@H](O[C@@H]8O[C@H](CO)[C@@H](O)[C@H](O)[C@H]8O)[C@H]7O[C@@H]7O[C@@H](C)[C@H](O)[C@@H](O)[C@H]7O)CC[C@]6(C)[C@H]5CC[C@]34C)N2C1,3%,?,-11%,15µM*,-98*,?
CCCCC(=O)Nc1c(C(=O)N2CCN(c3ccccc3F)CC2)oc2ccccc12,/,9.2µM*,/,15µM*,/,/
CCOc1cc2c(cc1OCC)-n1cccc1C(c1ccc(F)cc1)NC2 (configuration not stated),-16%,?,-8%,?,0,?
Cc1ccccc1CCNCc1cc2cccc(C)c2[nH]c1=O,-12%,16µM*,-10%,16µM*,?,-14%
Nc1nc(SCCC(F)=C(F)F)n[nH]1,7%,-2%,17%,11%,0,8%
